USP28 inh: inhibitors of human USP28 deubiquitinase; Q96RU2; inhibition, % at 25 µM; purified USP28, Ub-rhodamine cleavage fluorescence, 30 min; 47,000 compounds, 3% hits
OTUD3 inh: blocks human OTUD3 ubiquitin-rhodamine cleavage | purified OTUD3, Ub-rhodamine fluorescence, 2 h | inhibition, % at 25 µM | 47,000 compounds, 0.7% hits | AID 1645858
Target sequence (Q5T2D3 whole entry, looked up): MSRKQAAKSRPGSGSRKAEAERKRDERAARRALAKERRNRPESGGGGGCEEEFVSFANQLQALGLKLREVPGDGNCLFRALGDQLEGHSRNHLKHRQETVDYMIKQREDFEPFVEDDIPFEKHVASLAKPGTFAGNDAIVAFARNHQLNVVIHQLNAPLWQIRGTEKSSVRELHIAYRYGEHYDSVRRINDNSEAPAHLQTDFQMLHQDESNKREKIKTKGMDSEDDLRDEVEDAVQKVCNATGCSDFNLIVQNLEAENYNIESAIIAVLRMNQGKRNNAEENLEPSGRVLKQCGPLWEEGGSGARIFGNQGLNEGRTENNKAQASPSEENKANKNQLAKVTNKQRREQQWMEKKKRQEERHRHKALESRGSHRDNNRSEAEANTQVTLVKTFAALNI
Numbers without * were called inactive; x = not tested or not shown. Hits are enriched below; roughly 3.4% of the tested compounds scored in any of these assays. Rule as the data show it: active = inhibition above about 30%; inactive = the rest.

SMILES	USP28 inh	OTUD3 inh
O=C(CSc1ncnc2c1oc1ccccc12)NCCc1ccccc1	15	12
CCCN1Cc2cccc(C(=O)NCc3ccc4c(c3)OCO4)c2C1=O	35*	11
CCCCCCCCCCCCCCCc1cc(O)cc(O)c1	-17	-5
CCc1nc(N)n(CC(=O)NCc2ccc3c(c2)OCO3)c(=O)c1C	14	17
Cn1c(C(=O)NCCc2c[nH]c3ccccc23)cc2sccc21	39*	-7
CC(=O)c1cccc(NC(=O)C2CCCN(c3cnc4nccnc4c3)C2)c1 (stereo unspecified)	-200	-167
Cc1ccccc1NC(=O)Cc1nc(COC(=O)c2cccc(S(=O)(=O)N3CC(C)OC(C)C3)c2)cs1 (stereo unspecified)	-18	-32
Cc1nc(-c2ccc(C(=O)Nc3ccc(F)cc3)cc2)cs1	21	10
CCC(C)Nc1cc2n(c(=O)n1)CCc1cc(OC)c(OC)cc1-2 (stereo unspecified)	-85	-69
O=C(Cn1c(=O)n(Cc2ccccc2)c(=O)c2ncccc21)NCc1ccccc1Cl	-1	-6
COc1ccc(-c2cn3c(-c4ccccc4)c(-c4ccccc4)nc3n2-c2ccccc2)cc1	18	24
C=C1Nc2ccccc2C(=O)N1c1cccc(NC(=O)c2ccc(OC)cc2)c1	13	0
Cc1ccc(NC(=O)Nc2ccc(C)n(CC(=O)Nc3ccc(C)cc3C)c2=O)cc1	53*	74*
Cc1cccc(NC(=O)c2cc3ccccc3c(=O)s2)c1	x	0
CC(=O)Nc1ccc(NC(=O)c2ccc(=O)n(Cc3ccccc3)n2)cc1	-11	-8
COc1ccc(C)cc1-n1nnnc1SCC(=O)c1cc(C)ccc1C	22	12
O=C(Nc1cnc2ccccc2c1)Nc1ccccc1Cl	x	-4
O=C(Nc1nc2ccccc2s1)C1CN(C(=O)c2cnccn2)C1	0	-9
O=C(NCc1ccco1)c1nnn(Cc2ccccc2Cl)c1-n1cccc1	6	0
CSc1ccc(CNC(=O)Cn2nc(C)c3c(C)n(-c4ccccc4)nc3c2=O)cc1	9	20
COc1cc(=O)c(C(=O)Nc2ccc(C#N)cc2)nn1-c1cccc(F)c1	43*	-2
O=C(Nc1ccccc1C(=O)O)c1ccc(CSCc2ccccc2)cc1	31*	21
O=C1Cc2ccccc2C(=O)N1c1ccc2c(c1)OCO2	36*	14
Cc1cccc(NC(=O)C2c3c(ncn3C)CCN2C(=O)c2cccnc2)c1 (stereo unspecified)	-1	-2
CC(=O)c1ccc(NC(=O)CSc2nc(-c3ccccc3)nc3c2COC(C)(C)C3)cc1	4	31*
SMILES	USP28 inh	OTUD3 inh
Cc1ccc(C(=O)Nc2ccc(C)c(C)c2)c(C)c1	15	8
CCN1C(SCc2ccccc2F)=NS(=O)(=O)c2ccccc21	74*	8
CC(C)C[C@H](NC(=O)c1ccc2nc(-n3cccc3)sc2c1)C(=O)NCc1ccco1	-21	-14
COC(=O)C1=CO[C@H](O[C@@H]2O[C@H](CO)[C@@H](O)[C@H](O)[C@H]2O)[C@H]2[C@]1(O)[C@H](O)C[C@]2(C)O	0	8
COc1ccc(C(=O)COC(=O)c2ccccc2NS(=O)(=O)c2ccc(O)c([N+](=O)[O-])c2)cc1	60*	36*
c1cc(-c2noc(C3CCCO3)n2)ccc1-c1csc(C2CC2)n1 (stereo unspecified)	40*	5
Cc1ccc(-n2nc(C)cc2Nc2ccc(S(=O)(=O)N3CCCCC3)cn2)cc1	-6	-11
CCC(=O)N(Cc1ccc(-c2cccc(Cl)c2)o1)C1CCS(=O)(=O)C1 (stereo unspecified)	-20	-16
c1c[nH]c(-c2nccnc2C2CCN(Cc3cncs3)CC2)n1	8	15
O=C(CSc1cn(CC(=O)N2CCCCC2)c2ccccc12)Nc1ccc(Cl)cc1	7	15
COc1ccccc1N/C=C/c1onc(-c2c(F)cccc2Cl)c1C#N	-192	-107
O=C(NCc1ccco1)c1ccc(Cn2c(=O)c3sccc3n(Cc3cc(=O)n4ccccc4n3)c2=O)cc1	50*	17
Cc1ccc(NC(=O)CSc2nnc(Cc3cccc4ccccc34)n2C)c(C)c1	49*	12
COc1cc(CCC(=O)N(C)C(c2ccccc2)c2ccccc2)cc(OC)c1OC	4	0
CCCNC(=O)c1oc2ccc3c(c2c1C)C(=O)CC1(CCCC1)O3	15	5
CCCCCCCCCC(CCCCCCCCCC(=O)O)O[C@H]1O[C@@H](COC(C)=O)[C@H](O)[C@@H](OC(=O)CC(=O)O)[C@H]1O (stereo partly specified)	35*	21
Cc1c(Cl)cccc1NC(=O)N1CCCC1c1ccco1 (stereo unspecified)	-1	-3
CC(CNC(=O)c1nc(-c2ccc3c(c2)OCC(=O)N3C)no1)c1ccccc1 (stereo unspecified)	39*	10
Cc1cccc(C(=O)Nc2c(C)nn(Cc3cccc4ccccc34)c2C)c1	31*	14
CC(C)(C)C1CCC2(CC1)N=C(N)Nc1nc3cc4c(cc3n12)OCCCO4 (stereo unspecified)	6	0
Cc1cccc(C(=O)Nc2cccc(SC(C(=O)Nc3ccc(O)c(C(=O)O)c3)c3ccccc3)c2)c1 (stereo unspecified)	52*	8
CCCCC(=O)N1CCCC1c1nnc(C(=O)Nc2ccc(C)cc2)s1 (stereo unspecified)	8	2
Cc1cc(Br)c(C(C)C)c(Br)c1OC(=O)c1ccco1	48*	2
Cc1noc(-c2ccncc2)c1C(=O)NCCc1ccncc1	-13	-2
Cc1ccc(C(=O)Nc2c(C(=O)N3CCN(c4cccc(C)c4)CC3)[nH]c3ccccc23)cc1	-46	-49
SMILES	USP28 inh	OTUD3 inh
CC(C)OC(=O)c1cc2c(ccn2-c2ccc(F)cc2)n1CC(=O)NC1CCCCC1	18	47*
Cc1ccc(F)cc1NC(=O)CCCc1c[nH]c2ccccc12	8	0
Fc1ccc(Nc2nc(Nc3cccc(F)c3)nc3nccnc23)cc1	-173	1
Cc1oc2c(c1C(=O)NCC1CCCO1)CN(Cc1cccc(F)c1)CC2 (stereo unspecified)	-21	-15
Cc1cc(C)cc(N(CCC(=O)Nc2ccccc2)S(=O)(=O)c2ccc3ccccc3c2)c1	14	17
CCc1[nH]c(=O)cc2cc(OC)c(OC)cc12	97*	92*
COc1ccc(C(NCC(=O)Nc2ccc3[nH]c(=O)[nH]c3c2)c2ccccc2)cc1 (stereo unspecified)	-12	-11
Cc1ccc(C)c(CN2C(=O)c3ccccc3S(=O)c3ccc(C(=O)NCCc4ccccc4)cc32)c1 (stereo unspecified)	27	7
CCCCNc1ncnc2c1sc1nc(CCC)c3c(c12)CCC3	x	2
COc1ccc(NC(=O)COc2cccc3c2CCNC3=O)cc1OC	9	0
Cc1cc(F)ccc1S(=O)(=O)N1CCC(c2nnc3n2CCNCC3)CC1	-3	1
NS(=O)(=O)c1ccc(CCNC(=O)C(=O)c2c[nH]c3ccccc23)cc1	36*	7
CC(=O)NC(Cc1ccccc1C)C(=O)NC1CCN(c2nc(C)cc(C)n2)CC1 (stereo unspecified)	-15	-7
Cc1ccc(NC(=O)c2ccc(C)c(C)c2)cc1C	40*	12
O=c1[nH]c2ccccc2n1CCCOc1ccc(Cl)cc1	40*	1
CN1CCN(C(=O)[C@H]2C[C@@H]3CN(C(=O)NC4CCCC4)C[C@H]2O3)CC1	6	13
CC1CCN(S(=O)(=O)c2nnc(NC(=O)C34CC5CC(CC(C5)C3)C4)s2)CC1	-11	-6
CCOCCn1ccc2c(OCC(=O)Nc3ccc4c(c3)OCCO4)cccc2c1=O	44*	6

Assay outcomes: PubChem, Buhrlage Lab, Dana-Farber Cancer Institute and Novartis Institutes for BioMedical Research (Cambridge, Mass)
